Assay results from the supplement of paper PMC12350171.
Counter-ions that a name gives are not always drawn. A number with no mark means an inactive call.

Assays:
Conditions in all cases: 20 µM
[1] = tested on: Salmonella enterica typhimurium; assay: growth AUC normalised to DMSO control (fraction of control); higher = less growth inhibition, active = hit call of the paper
In short: (§1)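 Three biological replicates were carried out, with OD578 read hourly for 24 h. Before inoculation at a starting OD578 of 0.01, pathogens were passaged anaerobically twice; plates were pre-reduced mGAM containing 20 μM compound and 1% DMSO, sealed with breathable membranes, and the Haemophilus parainfluenzae medium carried added hemin and NAD. Area under each growth curve was calculated by the trapezoidal rule up to the exponential-to-stationary transition and normalised to DMSO controls on the same plate.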

Shigella flexneri = assay: as above
In short: as §1

Vibrio cholerae = assay: as above
In short: as §1

[2] = tested on: Yersinia pseudotuberculosis; assay: as above
In short: as §1

P. vulgatus RND KO = assay: growth AUC normalised to DMSO control (median) (fraction of control); higher = less growth inhibition, active = hit call of the paper
In short: (§2)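 For normalised area under the curve, growth curves were truncated at entry into stationary phase, integrated by the trapezoidal rule and divided against vehicle wells on the same plate. The curves came from strains passaged twice overnight without oxygen and then grown in mGAM in 96-well plates at a starting OD578 of 0.01. Each well held an approved-drug library compound at 20 μM with 1% DMSO, and OD578 was read hourly for 24 h in an anaerobic incubator. Values are medians of three biological replicates.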

P. vulgatus WT = assay: as above
In short: as §2

[3] = tested on: S. enterica typhimurium WT; assay: as above
In short: as §2

[4] = tested on: S. enterica typhimurium tolC KO; assay: as above
In short: as §2
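Throughout, for growth AUC normalised to DMSO control (median): active when median AUC fell below 0.1.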

SMILES	growth AUC normalised to DMSO control [1]	growth AUC normalised to DMSO control (Shigella flexneri)	growth AUC normalised to DMSO control (Vibrio cholerae)	growth AUC normalised to DMSO control [2]	growth AUC normalised to DMSO control (P. vulgatus RND KO)	growth AUC normalised to DMSO control (P. vulgatus WT)	growth AUC normalised to DMSO control [3]	growth AUC normalised to DMSO control [4]
Nc1nc2n[nH]nc2c(=O)[nH]1 [Azaguanine-8]	1.01	1.05	1.01	0.996	1.01	0.999	0.987	1.01
O=C(CCCN1CC=C(n2c(=O)[nH]c3ccccc32)CC1)c1ccc(F)cc1 [Droperidol]	0.989	0.985	0.892	0.98	0.982	0.976	0.99	0.936
OCCN1C[C@H](O)[C@@H](O)[C@H](O)[C@H]1CO [Miglitol]	0.991	0.971	0.986	0.991	1	0.995	1.01	0.988
C[C@H](O)C(=O)Nc1c(I)c(C(=O)NC(CO)CO)c(I)c(C(=O)NC(CO)CO)c1I [Iopamidol]	1.03	1.08	1.07	1.03	1.08	1.08	1.01	1.01
N=C(N)NCCN1CCCCCCC1 [Guanethidine sulfate]	1.01	0.988	1.04	1.03	1.02	1.01	1.01	1.01
CC[C@@H](CO)NCCN[C@@H](CC)CO [Ethambutol dihydrochloride]	0.943	0.976	1	1.01	1.01	0.998	1	0.989
CC(=O)N(CC(O)CO)c1c(I)c(C(=O)NCC(O)CO)c(I)c(C(=O)NCC(O)CO)c1I (centres undefined) [Iohexol]	0.997	0.968	0.995	1	1.01	0.978	0.999	1.01
NS(=O)(=O)c1cc(C(=O)O)cc(N2CCCC2)c1Oc1ccccc1 [Piretanide]	1.03	1.07	1.08	1.01	1.06	1.07	1	0.997
CO/N=C(\C(=O)N[C@@H]1C(=O)N2C(C(=O)O)=C(COC(C)=O)CS[C@H]12)c1csc(N)n1 [Cefotaxime sodium salt]	0.00568 (active)	0.0409 (active)	0.0691 (active)	0.0555 (active)	0.00835 (active)	0.0141 (active)	0.00974 (active)	0.00366 (active)
COCCOC(=O)C1=C(C)NC(C)=C(C(=O)OC(C)C)C1c1cccc([N+](=O)[O-])c1 (centres undefined) [Nimodipine]	0.984	0.939	0.956	0.957	1.02	1	0.991	0.967
CCc1oc2ccccc2c1C(=O)c1cc(Br)c(O)c(Br)c1 [Benzbromarone]	1.01	0.989	0.989	0.996	0.57	0.699	1	0.925
CN(Cc1cc(Br)cc(Br)c1N)C1CCCCC1 [Bromhexine hydrochloride]	0.998	1.01	0.714 (active)	1.02	0.999	0.977	1	0.948
Nc1ccc(O)c(C(=O)O)c1 [Mesalamine]	1.01	1.02	1.02	1.03	1	1.03	0.998	1.01
NC(CO)C(=O)NNCc1ccc(O)c(O)c1O (centres undefined) [Benserazide hydrochloride]	1	1	1.01	0.942	0.969	0.973	0.982	1
O=C(O)c1cc(=O)c2c(OCC(O)COc3cccc4oc(C(=O)O)cc(=O)c34)cccc2o1 [Cromolyn disodium salt]	0.98	0.995	1	1	1.03	1.03	1.02	0.996
O=C(N/N=C/c1ccc([N+](=O)[O-])o1)c1ccc(O)cc1 [Nifuroxazide]	0.866 (active)	0.189 (active)	0.623 (active)	0.96	0.883	0.861	0.924	0.862
Cc1cccc(C)c1NC(=O)C(C)N (centres undefined) [Tocainide hydrochloride]	1	0.967	1.01	0.985	1.02	1.02	0.999	1
CC(C)n1c(/C=C/C(O)CC(O)CC(=O)O)c(-c2ccc(F)cc2)c2ccccc21 (centres undefined) [Fluvastatin sodium salt]	0.985	0.995	0.997	0.996	1	1	1	0.931
COc1ccc2[nH]c([S+]([O-])Cc3ncc(C)c(OC)c3C)nc2n1 (centres undefined) [Tenatoprazole]	0.988	1	0.894	0.998	1.03	1.06	1	0.963
CCN(CC)Cc1cc(Nc2ccnc3cc(Cl)ccc23)ccc1O [Amodiaquine dihydrochloride dihydrate]	0.974	1.02	1	0.966	1	0.961	0.982	1
C1CCC(C(CC2CCCCN2)C2CCCCC2)CC1 (centres undefined) [Perhexiline maleate]	0.983	0.977	0.931	1.01	0.915	0.954	0.994	0.945
CC(Oc1c(Cl)cccc1Cl)C1=NCCN1 (centres undefined) [Lofexidine]	1.01	1	1.01	1.01	1.02	1.03	1.02	1
CC(NCCC(c1ccccc1)c1ccccc1)c1ccccc1 (centres undefined) [Fendiline hydrochloride]	1.01	1.02	0.86	0.996	0.978	0.977	1	0.95
Cc1cccc(Nc2ccncc2S(=O)(=O)NC(=O)NC(C)C)c1 [Torsemide]	1	1.04	1.01	1.01	1.04	1.05	1.01	1
Oc1c(I)cc(Cl)c2cccnc12 [Clioquinol]	1.03	0.996	1.07	1.01	0.134	0.0312 (active)	1.01	0.55
C[C@]12C=CC(=O)C=C1CC[C@H]1[C@@H]3C[C@@H](O)[C@](O)(C(=O)CO)[C@@]3(C)C[C@H](O)[C@@]12F [Triamcinolone]	1	0.977	1	1	1.01	0.98	0.997	1.01
Cc1c(Cl)cccc1Nc1ccccc1C(=O)O [Tolfenamic acid]	1	0.961	0.901	0.963	0.802	0.803	1.02	0.992
CNCCc1ccccn1 [Betahistine mesylate]	0.997	0.976	0.985	1.01	1	1	1.02	1.01
